Screens: PubChem BioAssay, ICCB-Longwood Screening Facility, Harvard Medical School
This excerpt belongs to a sample that is enriched for hits.
S aureus helic: blocks Staphylococcus aureus DNA helicase. purified S. aureus helicase, fluorescence unwinding assay. inhibition, % (concentration not given with the values). 120,000 tested, 0.05% active. AID 485395; in the data active means inhibition above about 25%, passing the limit was not always enough;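 further: 0% = mean of negative control wells and 100% = mean of positive control wells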
Sa growth inh: blocks Staphylococcus aureus growth; 170,000 tested, 0.53% active; relative growth, % (no concentration beside the values); S. aureus RN4220 growth, OD600, 20 h, 42 °C; active compounds read low;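 active means relative growth at most 50% at the other temperature and 20+ points below 30 °C, or under 10% at both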
HCMV UL50-53 inh: cytomegalovirus nuclear egress complex inhibition; HTRF UL50-UL53 interaction, normalized percent inhibition; AID 1918969; 190,000 tested, 0.15% active; inhibition, % (no concentration beside the values); in the data active means inhibition above about 27%, passing the limit was not always enough
Active calls of the source: *.

Results for CCC(C)S(=O)(=O)c1oc(-c2ccc(F)cc2)nc1S(=O)(=O)c1ccc(F)cc1 (stereo unspecified) ?
Sa growth inh: 15*; HCMV UL50-53 inh: -23

Results for Cc1ccc2c(=O)c(C(=O)c3ccccc3)cn(CC(=O)Nc3ccccc3)c2n1 ?
Sa growth inh: 99

Results for Cc1c(-c2ccnc(N)n2)cnn1-c1ccccc1 ?
Sa growth inh: 88; HCMV UL50-53 inh: -24

What do the screens show for `O=C1NC(=S)NC(=O)C1=Cc1ccc(OCc2ccccc2)c(Br)c1`?
HCMV UL50-53 inh: 66*

How did NC(=NCCCCCCN=C(N)/N=C(\N)Nc1ccc(Cl)cc1)/N=C(\N)Nc1ccc(Cl)cc1 do in these assays?
Sa growth inh: -0.8*; HCMV UL50-53 inh: -13

Results for CCOC(=O)c1c(-c2c(Cl)cccc2Cl)noc1C ?
Sa growth inh: 0.5*; HCMV UL50-53 inh: -5

What do the screens show for `CO[C@@]12[C@@H]3NC3CN1C1=C(C(=O)C(N)=C(C)C1=O)[C@@H]2COC(N)=O` (stereo partly specified)?
Sa growth inh: 0.2*; HCMV UL50-53 inh: -104

How did COc1cc(-c2nc3ccccn3c2N)ccc1O do in these assays?
HCMV UL50-53 inh: 94*

Results for CN1/C(=C2\C=NN(C)P2(=O)Nc2ccccc2)C(C)(C)c2ccccc21 (stereo unspecified) ?
S aureus helic: 9; Sa growth inh: 103; HCMV UL50-53 inh: -30

How did C=CCN(CC=C)S(=O)(=O)c1ccc(C(=O)Nc2nnc(COC)o2)cc1 do in these assays?
S aureus helic: -8; Sa growth inh: 22

What do the screens show for `O=C(CCn1cnc2onc(-c3ccccc3)c2c1=O)NC1CC1`?
HCMV UL50-53 inh: -1

Results for CCN(CC(=O)NC1CCS(=O)(=O)C1)c1nc(-c2cccnc2)nc2sc3c(c12)CCCC3 (stereo unspecified) ?
S aureus helic: 14; Sa growth inh: 86; HCMV UL50-53 inh: -34

How did Cc1ccc(-c2c(CN3CCN(c4cccc(C)c4C)CC3)csc2C)cc1 do in these assays?
Sa growth inh: 105

What do the screens show for `CC1COc2c(N3CCN(C)CC3)c(F)cc3c(=O)c(C(=O)O)cn1c23` (stereo unspecified)?
Sa growth inh: -0.5*; HCMV UL50-53 inh: -34

What do the screens show for `CCN(Cc1ccccc1)S(=O)(=O)c1ccc(C(=O)Nc2nnc(COC)o2)cc1`?
S aureus helic: -1; Sa growth inh: 5.7*

Results for CCc1ccc(NC(=O)C2CCN(S(=O)(=O)c3ccc4c(c3)S(=O)(=O)N=CN4)CC2)cc1 ?
HCMV UL50-53 inh: -30

How did CC(C(=O)NC1CCCC1)N(C)CCOc1ccc(Cl)cc1 (stereo unspecified) do in these assays?
S aureus helic: 11; Sa growth inh: 84; HCMV UL50-53 inh: -37

How did CCc1ccc2c(C)nc(NC3=NC(C)(C)C=C(C)N3)nc2c1 do in these assays?
S aureus helic: -36; Sa growth inh: 68; HCMV UL50-53 inh: 49*

How did COc1ccc(C(=O)Cn2nc(CNc3ccc(Br)cc3)[n+]3c2CCCCC3)cc1 do in these assays?
S aureus helic: 7; Sa growth inh: 1.4*; HCMV UL50-53 inh: -14

Results for Cc1c(Cl)sn(-c2ccc(Cl)cc2)c1=O ?
S aureus helic: 11; Sa growth inh: -1.2*; HCMV UL50-53 inh: -25

Results for Cc1cccc(C(=O)Nc2cc3c(cc2C)n(C)c(=O)n3C)c1 ?
Sa growth inh: 80

Results for Cc1ccc(OCCOc2ccc(Br)cc2C=C2C(=O)NC(=S)NC2=O)cc1 ?
HCMV UL50-53 inh: -25

Results for COc1ccc(C(c2ccc3cccnc3c2O)N2CCCC2)cc1 (stereo unspecified) ?
S aureus helic: -20; Sa growth inh: 96; HCMV UL50-53 inh: -17

How did Cc1cccc(NC(=O)CNc2nnnn2-c2ccccc2)c1C do in these assays?
S aureus helic: -12; Sa growth inh: 106; HCMV UL50-53 inh: 5

Results for COc1cc(C=C2C(=O)NC(=O)NC2=O)ccc1OC(=O)c1ccc(Cl)cc1 ?
HCMV UL50-53 inh: -5

What do the screens show for `Cc1oc(C(C)(C)C)cc1-c1cc(NC(=O)c2ccccc2)n(C)n1`?
Sa growth inh: 116; HCMV UL50-53 inh: 2

Results for CN1C(=O)C(=Cc2cc(Br)ccc2OCc2ccccc2)C(=O)N(C)C1=O ?
HCMV UL50-53 inh: -3

How did CN(c1ccccc1)S(=O)(=O)c1ccc(C(=O)O)cc1 do in these assays?
S aureus helic: 25; Sa growth inh: 91; HCMV UL50-53 inh: 10

What do the screens show for `O=C(Nc1c[nH]c(=O)[nH]c1=O)C1CCCO1` (stereo unspecified)?
S aureus helic: 7; Sa growth inh: 107; HCMV UL50-53 inh: -39

How did C=CCc1cc(C=C2C(=O)NC(=O)NC2=O)cc(OC)c1OC do in these assays?
S aureus helic: -11; Sa growth inh: 99; HCMV UL50-53 inh: 60*

How did CCc1ccc(-n2c(=O)oc3ccc(Cl)cc3c2=O)cc1 do in these assays?
S aureus helic: 7; Sa growth inh: 46

How did CC1COc2c(F)c(F)cc3c(=O)c(C(=O)O)cn1c23 (stereo unspecified) do in these assays?
S aureus helic: 18; HCMV UL50-53 inh: -11

Results for CS(=O)(=O)c1ncc(Cl)c(C(=O)N2CCN(c3cccc(Cl)c3)CC2)n1 ?
Sa growth inh: 64; HCMV UL50-53 inh: 13

How did CCOc1cc(C2CC(=O)NC(SCC(=O)Nc3ccc(C)cc3C)=C2C#N)ccc1O (stereo unspecified) do in these assays?
HCMV UL50-53 inh: -18

What do the screens show for `CC(=O)Oc1ccc2c(=O)c(-c3ccccn3)coc2c1`?
S aureus helic: -4; Sa growth inh: 110; HCMV UL50-53 inh: -42

How did CCCN=c1cc(-c2ccccc2)oc2ccc(C)cc12 do in these assays?
S aureus helic: 65*; Sa growth inh: 109

Results for CCOC(=O)/C=c1\s/c(=C\c2cccs2)c(=O)n1CC(=O)N(C)C ?
S aureus helic: -13; Sa growth inh: 76; HCMV UL50-53 inh: -25

What do the screens show for `Cc1cc(NC(=O)c2ccc(N3C(=O)CCC3=O)cc2)nc2c1c(=O)oc1ccccc12`?
S aureus helic: -11; Sa growth inh: 0.1*; HCMV UL50-53 inh: 17

How did CCC(c1nnc(SCC(=O)NCCc2ccc(Cl)cc2Cl)o1)N(C)C (stereo unspecified) do in these assays?
S aureus helic: 44*; Sa growth inh: 88; HCMV UL50-53 inh: -12

Results for Cc1ccc(-n2c(=O)c3cccnc3n2CC(=O)Nc2ccccc2Cl)cc1 ?
HCMV UL50-53 inh: -8

What do the screens show for `CCCCn1cnc2cc(NCc3cc(OC)c(OC)c(OC)c3)ccc21`?
S aureus helic: 19; Sa growth inh: 99; HCMV UL50-53 inh: -2

How did COc1ccc(CNc2ncnc3c2cnn3-c2ccccc2)cc1 do in these assays?
S aureus helic: -16; HCMV UL50-53 inh: -4

How did CCC(c1nnc(SCC(=O)NCC(C)C)o1)N(C)C (stereo unspecified) do in these assays?
S aureus helic: -6; Sa growth inh: 98; HCMV UL50-53 inh: -16

Results for CCC(C(=O)OC(C)C)n1cnc2sc3c(c2c1=O)CCC(C)C3 (stereo unspecified) ?
S aureus helic: 5; Sa growth inh: 34*; HCMV UL50-53 inh: 3

How did CC(C)(C)c1cc2n(n1)CC(C)(C(=O)NC1CCCCC1)N(c1cccc(F)c1)C2=O (stereo unspecified) do in these assays?
HCMV UL50-53 inh: -5

What do the screens show for `CO/N=C(/C(=O)N[C@@H]1C(=O)N2C(C(=O)O)=C(COC(C)=O)CS[C@H]12)c1csc(N)n1`?
Sa growth inh: 1.1*; HCMV UL50-53 inh: -14

How did CCCCn1cnc2cc(NCc3ccc(Br)cc3)ccc21 do in these assays?
S aureus helic: 6; Sa growth inh: 7.6*

How did CCS(=O)(=O)c1ncc(Cl)c(C(=O)Nc2ccc(S(N)(=O)=O)cc2)n1 do in these assays?
HCMV UL50-53 inh: -71

How did C=CC(=O)Nc1cccc(Oc2ccnc(Nc3ccc(N4CCN(C)CC4)cc3)n2)c1 do in these assays?
HCMV UL50-53 inh: -6
